Several values for one entry are separate records, joined by “and”; a condition that tells them apart may be missing. Equal entries are not always repeated. Screen size: about 5,500 compounds; about 2,000 (36%) were called active. Not shown: some 18% with an inconclusive outcome. No stated cut-off is given here; in the data, active means normalized growth mostly below about 0.91 (no sharp cut-off); inconclusive means no clear call, values can overlap the other calls; inactive means mostly above about 0.92. The list shows a part of the results. Where a structure was tested more than once in an assay, its records may differ in their call.
Assay: chemical genetic growth profiling, strain panel (AID 1159580);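 further: tested at 20 µM; growth read once vehicle control cultures reached saturation at 30 °C; 1 = growth at the plate median or of vehicle wells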
Details: growth OD

Measured: normalized growth

CN1CCN(CCCN2c3ccccc3Sc3ccc(Cl)cc32)CC1
0.151 (active) and 1.03 (inactive): S. cerevisiae deletion strains, locus YMR307W, strain GAS1, stronger effect = lower value
0.101 (active) and 1.03 (inactive): S. cerevisiae deletion strains, locus YPL055C, strain LGE1, stronger effect = lower value
0.0843 (active) and 0.921 (inactive): S. cerevisiae deletion strains, locus YNL128W, strain TEP1, stronger effect = lower value
0.512 (active) and 0.943 (inactive): S. cerevisiae deletion strains, locus YNL153C, strain GIM3, stronger effect = lower value
active: S. cerevisiae deletion strains, locus YKL190W, strain CNB1, stronger effect = lower value 0.124 | S. cerevisiae deletion strains, locus YKR001C, strain vps1, stronger effect = lower value 0.0709 | S. cerevisiae deletion strains, locus YLL026W, stronger effect = lower value 0.898 | S. cerevisiae deletion strains, locus YLR027C, strain aat2, stronger effect = lower value 0.843 | S. cerevisiae deletion strains, locus YLR221C, strain rsa3, stronger effect = lower value 0.885 | S. cerevisiae deletion strains, locus YLR320W, strain mms22, stronger effect = lower value 0.866 | S. cerevisiae deletion strains, locus YLR330W, strain CHS5, stronger effect = lower value 0.892 | S. cerevisiae deletion strains, locus YLR342W, strain FKS1 (second series), stronger effect = lower value 0.405 | S. cerevisiae deletion strains, locus YLR342W, strain FKS1, stronger effect = lower value 0.523 | S. cerevisiae deletion strains, locus YLR418C, strain cdc73, stronger effect = lower value 0.25 | S. cerevisiae deletion strains, locus YML120C, strain ndi1, stronger effect = lower value 0.823 | S. cerevisiae deletion strains, locus YMR058W, strain fet3, stronger effect = lower value 0.742 | S. cerevisiae deletion strains, locus YMR125W, strain sto1, stronger effect = lower value 0.869 | S. cerevisiae deletion strains, locus YMR223W, strain ubp8, stronger effect = lower value 0.784 | S. cerevisiae deletion strains, locus YMR231W, strain pep5, stronger effect = lower value 0.0744 | S. cerevisiae deletion strains, locus YMR263W, strain SAP30, stronger effect = lower value 0.717 | S. cerevisiae deletion strains, locus YNL067W, strain RPL9B, stronger effect = lower value 0.724 | S. cerevisiae deletion strains, locus YNL209W, strain ssb2, stronger effect = lower value 0.652 | S. cerevisiae deletion strains, locus YNL233W, strain BNI4, stronger effect = lower value 0.635 | S. cerevisiae deletion strains, locus YNL307C, strain MCK1, stronger effect = lower value 0.777 | S. cerevisiae deletion strains, locus YNL322C, strain KRE1, stronger effect = lower value 0.0727 | S. cerevisiae deletion strains, locus YNR052C, strain pop2, stronger effect = lower value 0.732 | S. cerevisiae deletion strains, locus YOL006C, strain TOP1, stronger effect = lower value 0.427 | S. cerevisiae deletion strains, locus YOR001W, strain rrp6, stronger effect = lower value 0.864 | S. cerevisiae deletion strains, locus YOR070C, strain gyp1, stronger effect = lower value 0.347 | S. cerevisiae deletion strains, locus YOR083W, strain WHI5 (second series), stronger effect = lower value 0.652 | S. cerevisiae deletion strains, locus YOR083W, strain WHI5, stronger effect = lower value 0.669 | S. cerevisiae deletion strains, locus YOR106W, strain vam3, stronger effect = lower value 0.161 | S. cerevisiae deletion strains, locus YOR184W, strain ser1, stronger effect = lower value 0.248 | S. cerevisiae deletion strains, locus YOR265W, strain rbl2, stronger effect = lower value 0.91 | S. cerevisiae deletion strains, locus YOR270C, strain vph1, stronger effect = lower value 0.673 | S. cerevisiae deletion strains, locus YPL051W, strain arl3, stronger effect = lower value 0.778 | S. cerevisiae deletion strains, locus YPL241C, strain CIN2, stronger effect = lower value 0.484 | S. cerevisiae deletion strains, locus YPR163C, strain tif3, stronger effect = lower value 0.148 | S. cerevisiae deletion strains, strain wtn01, stronger effect = lower value 0.355 | S. cerevisiae strains, strain wild type, stronger effect = lower value 0.0575
inactive: S. cerevisiae deletion strains, locus YKL009W, strain mrt4, stronger effect = lower value 0.936 | S. cerevisiae deletion strains, locus YKL068W, stronger effect = lower value 0.989 | S. cerevisiae deletion strains, locus YKL085W, strain MDH1 (second series), stronger effect = lower value 0.979 | S. cerevisiae deletion strains, locus YKL085W, strain MDH1, stronger effect = lower value 0.979 | S. cerevisiae deletion strains, locus YKL160W, strain elf1, stronger effect = lower value 0.974 | S. cerevisiae deletion strains, locus YKR026C, strain gcn3, stronger effect = lower value 0.976 | S. cerevisiae deletion strains, locus YKR091W, strain srl3, stronger effect = lower value 0.982 | S. cerevisiae deletion strains, locus YLL001W, strain dnm1, stronger effect = lower value 0.959 | S. cerevisiae deletion strains, locus YLL041C, strain sdh2, stronger effect = lower value 0.943 | S. cerevisiae deletion strains, locus YLR039C, strain RIC1, stronger effect = lower value 1.18 | S. cerevisiae deletion strains, locus YLR058C, strain SHM2, stronger effect = lower value 0.963 | S. cerevisiae deletion strains, locus YLR102C, strain apc9, stronger effect = lower value 1.01 | S. cerevisiae deletion strains, locus YLR113W, strain HOG1, stronger effect = lower value 0.966 | S. cerevisiae deletion strains, locus YLR258W, strain gsy2, stronger effect = lower value 0.943 | S. cerevisiae deletion strains, locus YLR262C, strain YPT6 (second series), stronger effect = lower value 1.06 | S. cerevisiae deletion strains, locus YLR262C, strain YPT6, stronger effect = lower value 0.689 | S. cerevisiae deletion strains, locus YLR268W, strain sec22, stronger effect = lower value 0.935 | S. cerevisiae deletion strains, locus YLR357W, strain rsc2, stronger effect = lower value 0.914 | S. cerevisiae deletion strains, locus YLR370C, strain arc18, stronger effect = lower value 0.953 | S. cerevisiae deletion strains, locus YLR371W, strain rom2, stronger effect = lower value 1.01 | S. cerevisiae deletion strains, locus YLR384C, strain iki3, stronger effect = lower value 0.987 | S. cerevisiae deletion strains, locus YML016C, strain PPZ1, stronger effect = lower value 0.986 | S. cerevisiae deletion strains, locus YML032C, strain rad52, stronger effect = lower value 0.909 | S. cerevisiae deletion strains, locus YML124C, strain tub3, stronger effect = lower value 0.997 | S. cerevisiae deletion strains, locus YMR078C, strain ctf18, stronger effect = lower value 1 | S. cerevisiae deletion strains, locus YMR129W, stronger effect = lower value 0.966 | S. cerevisiae deletion strains, locus YMR205C, strain PFK2, stronger effect = lower value 0.943 | S. cerevisiae deletion strains, locus YNL071W, strain lat1, stronger effect = lower value 0.918 | S. cerevisiae deletion strains, locus YNL175C, strain NOP13, stronger effect = lower value 0.983 | S. cerevisiae deletion strains, locus YNL183C, strain NPR1, stronger effect = lower value 0.987 | S. cerevisiae deletion strains, locus YNL197C, strain WHI3, stronger effect = lower value 0.975 | S. cerevisiae deletion strains, locus YNL224C, strain SQS1, stronger effect = lower value 1 | S. cerevisiae deletion strains, locus YNL248C, strain rpa49, stronger effect = lower value 0.913 | S. cerevisiae deletion strains, locus YNL250W, strain rad50, stronger effect = lower value 0.983 | S. cerevisiae deletion strains, locus YNL271C, strain bni1, stronger effect = lower value 0.994 | S. cerevisiae deletion strains, locus YNL298W, strain CLA4, stronger effect = lower value 0.937 | S. cerevisiae deletion strains, locus YNL322C, strain KRE1 (second series), stronger effect = lower value 0.995 | S. cerevisiae deletion strains, locus YNR049C, strain mso1, stronger effect = lower value 0.986 | S. cerevisiae deletion strains, locus YOL012C, strain htz1 0.226 | S. cerevisiae deletion strains, locus YOL147C, strain pex11, stronger effect = lower value 0.938 | S. cerevisiae deletion strains, locus YOR061W, strain CKA2, stronger effect = lower value 0.913 | S. cerevisiae deletion strains, locus YOR069W, strain VPS5, stronger effect = lower value 0.996 | S. cerevisiae deletion strains, locus YOR080W, strain dia2, stronger effect = lower value 1 | S. cerevisiae deletion strains, locus YOR136W, strain idh2, stronger effect = lower value 0.925 | S. cerevisiae deletion strains, locus YOR144C, strain elg1, stronger effect = lower value 1 | S. cerevisiae deletion strains, locus YOR231W, strain MKK1, stronger effect = lower value 0.968 | S. cerevisiae deletion strains, locus YOR290C, strain snf2, stronger effect = lower value 0.913 | S. cerevisiae deletion strains, locus YOR316C, strain cot1, stronger effect = lower value 1.01 | S. cerevisiae deletion strains, locus YPL078C, strain atp4, stronger effect = lower value 0.92 | S. cerevisiae deletion strains, locus YPL106C, strain sse1, stronger effect = lower value 0.999 | S. cerevisiae deletion strains, locus YPL240C, strain hsp82, stronger effect = lower value 0.983 | S. cerevisiae deletion strains, locus YPL256C, strain CLN2, stronger effect = lower value 0.978 | S. cerevisiae deletion strains, locus YPR119W, strain clb2, stronger effect = lower value 1.01 | S. cerevisiae deletion strains, locus YPR141C, strain kar3, stronger effect = lower value 0.999 | S. cerevisiae deletion strains, locus YPR167C, strain met16, stronger effect = lower value 0.979

Reference: PubChem BioAssay AID1159580 (chemical genetic matrix, 2015)
